Data taken from PubChem BioAssay (NCATS).
Results filed as inconclusive are left out. Values without a mark were called inactive. Activity calls are given as the source filed them. Calls come from the whole dose curve.

What follows are molecules tested against Vitamin D3 receptor (Homo sapiens) (UniProt P11473) (assay: qHTS assay for small molecule agonists of vitamin D receptor signaling (AID 588543)). Conditions: HEK293T VDR-UAS-bla, beta-lactamase ratio, 16 h; series mostly up to 76.8 µM; activation: at the top concentration.
Excerpt: NIH Chemical Genomics Center [NCGC]
U.S. Environmental Protection Agency [EPA]
National Institutes of Environmental Health Sciences [NIEHS]
National Toxicology Program [NTP]
The Vitamin D receptor (VDR) is a member of nuclear hormone receptor superfamily and it plays a critical role in calcium homeostasis and bone metabolism. It plays a role in inducing cell differentiation, inhibiting cell growth and in thrombogenicity. So, VDR that mediates these effects represents a pharmacological target in prevention and treatment of hyperproliferative malignancies, such as cancer and psoriasis, cardiovascular, immunological, inflammatory and renal diseases etc.
NCGC Assay Protocol Summary
Using a beta-lactamase reporter-gene under control of Vitamin D receptor (VDR) response element, a cell-based assay [GeneBLAzer (VDR -UAS-bla assay developed by Invitrogen] was used to measure VDR ligands signaling. GeneBLAzer VDR -UAS-bla HEK293T cells were used with assay medium containing 2% charcoal-stripped FBS. The assay was performed in clear bottom black Greiner 1536-well plates. 1-alpha,25-Dihydroxy vitaminD3 was used as a positive control in the screen. Library compounds were measured for their ability to stimulate the reporter gene activity. Compounds were screened in a titration series in 1536-well format. The fluorescence intensity (405 nm excitation, 460/530 nm emission) was measured using an EnVision plate reader. Data was normalized relative to 1-alpha,25-Dihydroxy vitaminD3 control (50 nM, 100%) and DMSO only wells (basal, 0%). Concentration-response titration points for each compound were fitted to the Hill equation yielding concentrations of half-maximal stimulation (EC50) and maximal response (efficacy) values.
qHTS protocol for VDR beta-lactamase assay in agonist mode
[Step] [Parameter] [Value] [Description]
1. Reagent; 6 uL; 2000 cells/well
2. Incubation; 37 C for 5 hrs
4. Controls (1-alpha,25-Dihydroxy vitaminD3); 23 nL,
- Final concentrations of 50 nM and 15 nM in two columns
5. Incubation; 37 C for 16 hrs
6. Detection reagent; 1 uL of CCF4-dye
7. Incubation; RT for 2 hrs
8. Detection; Fluorescence; Envision plate reader

Sequence of Vitamin D3 receptor (Homo sapiens) (P11473 whole entry, looked up): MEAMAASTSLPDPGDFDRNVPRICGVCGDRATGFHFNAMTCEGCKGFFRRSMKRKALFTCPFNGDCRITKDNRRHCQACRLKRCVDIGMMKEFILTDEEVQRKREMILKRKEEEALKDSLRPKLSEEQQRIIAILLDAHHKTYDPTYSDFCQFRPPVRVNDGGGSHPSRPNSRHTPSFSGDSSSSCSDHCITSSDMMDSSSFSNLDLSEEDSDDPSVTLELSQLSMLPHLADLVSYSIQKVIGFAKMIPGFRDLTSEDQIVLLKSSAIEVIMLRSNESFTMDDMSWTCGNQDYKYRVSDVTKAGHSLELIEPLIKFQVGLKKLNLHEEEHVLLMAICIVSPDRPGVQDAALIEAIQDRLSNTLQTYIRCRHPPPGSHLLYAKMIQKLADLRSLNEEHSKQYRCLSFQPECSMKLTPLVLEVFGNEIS

Structure (SMILES)	activation	Potency
CCOP(=S)(OCC)SCSCC	-1.61%	
CCOC(=O)c1ccccc1N	-3.31%	
Oc1ccccc1Cl	3.23%	
CC(C)OC(=O)Nc1ccccc1	0.739%	
CCOc1cc(C=O)ccc1O		inactive
c1ccc2c(c1)-c1cccc3cccc-2c13		inactive
Cc1ccc(C)c2ccccc12	7.65%	
Cc1ccccc1O		inactive
C[C@@H]1Cc2c(Cl)cc(C(=O)N[C@@H](Cc3ccccc3)C(=O)O)c(O)c2C(=O)O1		44.7 µM (active)
CC(=O)/C=C/c1ccccc1	0.208%	
O=Cc1ccccc1	-0.158%	
Oc1c(Cl)c(Cl)c(Cl)c(Cl)c1Cl		inactive
COC(=O)c1ccccc1C(=O)OC	1.5%	
c1ccc(Nc2cccc3ccccc23)cc1	-7.15%	
